# Measurements: PubChem BioAssay (NCI)
# Compounds without any hit were thinned out: in the full panel of roughly 83,000, 20% have a hit.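 The endpoint reported here, percent growth, reads 100 for growth as untreated, 0 for no net growth and -100 for all cells dead.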 Activity calls are given as the source filed them. Rule for the calls: active = growth percent below 10; inactive = the rest.
# System: K-562 leukemia
# Test: NCI-60 one-dose screen, 48 h (100 = growth as untreated, 0 = no growth, -100 = all killed)
# Details: 10 µM unless noted
row,SMILES,growth
1,CC(=O)O[C@H]1C(=O)[C@@]2(C)C([C@H](OC(=O)c3ccccc3)[C@]3(O)C[C@H](OC(=O)[C@H](O)[C@@H](NC(=O)c4ccccc4)c4ccccc4)C(C)=C1C3(C)C)[C@]1(OC(C)=O)CO[C@@H]1C[C@@H]2O (some centres not stated),12.5% (inactive)
2,C[C@@H]1CC[C@H]2[C@@H](C)C(O)O[C@@H]3O[C@]4(C)CC[C@@H]1[C@]32OO4 (some centres not stated),10.8% (inactive)
3,C/C(=C\CCc1ccsc1)CC/C=C(\C)CCCN1CCN(CCO)CC1,-27.4% (active)
4,CN1COc2ccc3ccccc3c2C1,99.7% (inactive)
5,COc1ccc(-c2cnnn2-c2cc(OC)c3c(c2)OCO3)cc1,0.651% (active)
6,Nc1c2ccccc2nc2ccccc12 (tested in a mixture with another compound),15.3% (inactive)
7,CCOC(=O)C1=C(C)N2C(=NC3=C(CCC/C3=C\c3ccc(Cl)cc3)C2c2ccc(Cl)cc2)S1 (configuration not stated),-11.8% (active)
8,C=C(C)[C@H]1CC/C(C)=C/CC[C@]2(C)O[C@H]2CC/C(C=O)=C\C1O (some centres not stated),124% (inactive)
9,CCN(CC)CCCCNc1c2ccccc2[n+](C)c2c1[nH]c1ccccc12,-20.8% (active)
10,Nc1ccccc1-c1ccc([N+](=O)[O-])cc1,15.5% (inactive)
11,Cc1ccc(NC(=O)Nc2ccc(-c3cccnc3)cc2N2CCC(CO)CC2)cc1,9.37% (active)
12,O=C(OC[C@H]1O[C@H](OC(=O)c2cc(O)c(O)c(OC(=O)c3cc(O)c(O)c(O)c3)c2)[C@H](OC(=O)c2cc(O)c(O)c(OC(=O)c3cc(O)c(O)c(O)c3)c2)[C@@H](OC(=O)c2cc(O)c(O)c(OC(=O)c3cc(O)c(O)c(O)c3)c2)[C@@H]1OC(=O)c1cc(O)c(O)c(OC(=O)c2cc(O)c(O)c(O)c2)c1)c1cc(O)c(O)c(OC(=O)c2cc(O)c(O)c(O)c2)c1,31.5% (inactive)
